Several values for one entry are separate records, joined by “and”; a condition that tells them apart may be missing. Equal values may be shown once. Inconclusive results are not listed. Some structures have more than one record in an assay (separate samples or runs), and their calls can disagree. Activity calls are given as the source filed them. Calls follow the shape of the dose curve; as a rule, active = well fitted cell-killing curve with a large enough effect; inconclusive = small, poorly fitted or top-dose-only effect, or effect the other way; inactive = no such curve, though single readings can be large or run the other way.
Test: Viability qHTS for spleen associated tyrosine kinase inhibitor (SYKi) drug resistant MV4-11 cells (AID 1963824); also: nearly all actives have a fitted effect of over 35% in size
Conditions: SYKi-resistant MV4-11 viability, CellTiter-Glo, 72 h; series mostly up to 45 µM
Source text: Department of Medicine, Hematology/Oncology
University Hospital Frankfurt, Germany.
Trials have shown promising clinical activity of the selective SYK inhibitor entospletinib in patients with high expressing HOXA9/MEIS1 acute leukemias. As the development of resistance mechanisms is a common problem in the use of targeted drugs, we performed a chemical library screen to identify drug sensitivities in SYK inhibitor resistant AML cells. […] Glucocorticoids are potent immunosuppressants which work in part by inhibiting the transcription of cytokine genes.
Described herein is a viability screen to look for activity in the SYK inhibitor drug resistant cell line against four NCATS compound libraries (MIPE 5.0, NPC, NPACT, and Kinase) totaling 11372 compounds. Active hits were reacquired for confirmation and further secondary assay testing.
SEQUENCE No. (e.g., 1, 2, 3, etc.); […] (e.g., Cells, Incubation, Reagent, etc.); VALUE; DESCRIPTION.
1; Media; 2uL; white, solid-bottom Corning assay plate.
2; Compounds; 23nL; Echo acoustic dispenser.
3; Cell; 5uL; 500 cells per well.
4: Incubation; 72hr; 37 C, 5% CO2, 95% humidity.
5; Reagent; 3uL; CellTiter-Glo reagent (Promega).
6; Incubation; 10min; room temperature.
7; Detection; Luminescence; ViewLux plate reader (PerkinElmer).
NOTES (numbers refer to Sequence numbers above
1. Quantitative high-throughput screening (qHTS) of small molecule compounds was conducted on drug resistant SYKi MV4-11 cell line.
2. Twenty-three nanoliter of small molecule compounds were added to each assay plates using the Echo acoustic dispenser (Beckman Coulter).
3. Cells were seeded into the assay plates at a final density of 500 cells in 5uL of media per well using the Multidrop Combi dispenser.
4. Plates were covered with stainless steel gasketed lids and incubated for 72 hours at standard cell culture conditions.
5. Viability was assessed by adding 3uL of CellTiter-Glo detection reagent (Promega).
6. Plates were covered with gasket lids and incubated for 10 minutes at room temperature.
7. Luminescence was measured on a ViewLux plate reader (PerkinElmer).
Potency is read from the fitted curve at half-maximal effect.

Structure (SMILES)	Potency	viability, % of control
CN1CCC[C@@H]1CCO[C@](C)(c1ccccc1)c1ccc(Cl)cc1	18.8 µM (active)	–
NC(=O)c1cccc2[nH]c(-c3ccc([C@H]4CCCN4)cc3F)nc12	16.6 µM (active)	–
CN(C)C(N)=NC(=N)N	inactive	–
CCN(CC)CC(=O)Oc1ccc(NC(C)=O)cc1	inactive	–
Cc1oc(=O)oc1CN1CCN(c2cc3c(cc2F)c(=O)c(C(=O)O)c2n3C(C)S2)CC1 (stereo not given)	18.6 µM (active)	–
C[C@@H](CC[C@@H]1[C@@]2(C)CCCC(C)(C)C2CC[C@@]1(C)O)CC(=O)O (stereo not given in full)	inactive	–
CC(C)(O)/C=C/C(=O)[C@](C)(O)[C@H]1[C@H](O)C[C@@]2(C)[C@@H]3CC=C4[C@@H](C[C@H](O[C@@H]5O[C@H](CO)[C@@H](O)[C@H](O)[C@H]5O)C(=O)C4(C)C)[C@]3(C)C(=O)C[C@]12C	6.11 µM (active)	–
CCN1/C(=C/C(C)=O)Sc2ccc(OC(C)=O)cc21	10.3 µM (active)	–
CCS(=O)c1nc(-c2cccc(OCc3ccccc3)c2)cc(C(F)(F)F)n1 (stereo not given)	5.8 µM (active)	–
CN[C@@H]1[C@H](O)[C@H](NC)[C@H]2O[C@@]3(O)C(=O)C[C@@H](C)O[C@H]3O[C@@H]2[C@H]1O	inactive	–
C[N+](C)(CCOc1ccccc1)Cc1cccs1	inactive	–
CC(C#N)C(C)O[C@@H]1O[C@H](CO)[C@@H](O)[C@H](O)[C@H]1O (stereo not given in full)	inactive	–
Cc1cc(O)cc2c1[C@]1(C)CC[C@H]3C(C)(C)CCC[C@]3(C)[C@H]1C2	–	59.2% [at 4.97 µM] (inactive)
NCCS	inactive	–
CO[C@@H]1[C@@H](OC(N)=O)[C@@H](O)[C@H](Oc2ccc3c(O)c(NC(=O)c4ccc(O)c(CC=C(C)C)c4)c(=O)oc3c2C)OC1(C)C	inactive	–
O=C(CCCCc1ccc2ccccc2c1)C(F)(F)F	inactive	–
COc1cc(SC)ccc1C(=O)N1CCC(Cc2ccccc2)CC1	16.6 µM (active) and 20.6 µM (active)	–
COc1ccc(-c2cc(C(O)C3CCCCN3)c3ccccc3n2)cc1 (stereo not given)	1.66 µM (active)	–
CC(C)=CCC/C(C)=C/COCC1OC(n2ccc(=O)[nH]c2=O)C(O)C1O (stereo not given)	11.4 µM (active)	–
CCCCOc1ccc(CC(=O)NO)cc1	inactive and 18.6 µM (active)	–

Structure (SMILES)	Potency	viability, % of control
CC1CCC(n2c3cnccc3c3cnc(Nc4ccc5c(n4)CCN(C(=O)CO)C5)nc32)CC1 (stereo not given)	164 nM (active) and 170 nM (active)	–
CC(C)(C(=O)c1cccnc1)c1cccnc1	inactive	–
O=C(N[C@H]1CCC[C@H](CO)C1)C1CCN(c2nc3cc(Cl)c(-c4ccc(Cl)cc4)cc3o2)CC1	16.6 µM (active)	–
Cc1ccccc1C(C(=O)NC1CCCCC1)N(C(=O)Cn1ccnc1C)c1cccc(F)c1 (stereo not given)	9.34 µM (active)	–
CC/C=C\[C@H](O)[C@H](O)C1=C(C)C(=O)[C@]2(O1)C(=O)N[C@@](OC)(C(=O)c1ccccc1)[C@@H]2O	inactive	–
O=C(O)c1cc(=O)[nH]c(=O)[nH]1	inactive	–
Cc1onc(-c2ccccc2)c1-c1ccc(S(N)(=O)=O)cc1	14.8 µM (active)	–
Cc1nc(CNc2ncnc3ccc(-c4ccc5c(c4)OCO5)cc23)cs1	23.1 µM (active)	–
O=c1[nH]c2cc(C(F)(F)F)c(N3CCOCC3)cc2n(CP(=O)(O)O)c1=O	inactive	–
COC1(c2sc3c(N4CCOCC4)nc(-c4cnc(N)nc4)nc3c2C)COC1	0.411 µM (active)	–
Oc1ccc(OCc2ccccc2)cc1	inactive and 8.33 µM (active)	–
CCc1cc(S(=O)(=O)O)c2cc(C(C)C)cccc1-2	inactive	–
Cc1cc(-n2nc3ccc(Cl)cc3n2)c(O)c(C(C)(C)C)c1	inactive	–
C=C1[C@@H](OC(C)=O)CC[C@@]2(C)[C@@H](OC(C)=O)[C@H](OC(C)=O)C3=C(C)C[C@H](OC(=O)C(C)CC)[C@@H]([C@@H](OC(C)=O)[C@H]12)C3(C)C (stereo not given in full)	1.22 µM (active)	–
Clc1ccc2ncc(-c3cccc(NC4CCNC4)n3)n2c1 (stereo not given)	0.0103 µM (active)	–
O=C1CCCc2c(O)cccc21	inactive	–
CC(=O)N[C@H]1[C@H](O[C@H]2CC[C@@]3(C)C(CC[C@]4(C)C3CC=C3C5CC(C)(C)CC[C@]5(C(=O)O)[C@H](O)C[C@]34C)C2(C)C)O[C@H](CO[C@@H]2OC[C@H](O)[C@H](O)[C@H]2O[C@@H]2OC[C@@H](O)[C@H](O)[C@H]2O)[C@@H](O)[C@@H]1O (stereo not given in full)	–	113% [at 9.25 µM] (inactive)
CC(=O)O[C@H]1C[C@@H](O)C(C)(C)C2C[C@@H](OC(C)=O)[C@@]3(C)C4=CCC(C(CO)CC(O)C5OC5(C)C)[C@]4(C)CCC3[C@]21C (stereo not given in full)	inactive	–
C[C@@H]1CN(c2c(F)c(F)c3c(=O)c(C(=O)O)cn(C4CC4)c3c2F)C[C@H](C)N1	4.61 µM (active)	79.8% [at 9.25 µM] (inactive)

— PubChem BioAssay (NCATS)
